The nature of experiment [1]: NCI Yeast Anticancer Drug Screen. Data for the mec2-1 strain (AID 157). As to conditions: S. cerevisiae mec2-1 strain, at 50.0 µM, hits give high values. The procedure, abridged: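 Each compound was tested on mec2-1 yeast, a strain altered in DNA damage repair or cell cycle control. Growth inhibition is reported relative to vehicle.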
Experiment [2] in a line: NCI Yeast Anticancer Drug Screen. Data for the sgs1 mgt1 strain (AID 161).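 Further: 0% = growth of cultures given vehicle only.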 As to conditions: S. cerevisiae sgs1 mgt1 strain, at 50.0 µM, hits give high values. The procedure, abridged:
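Inhibition of yeast growth, normalised to vehicle-treated controls, is reported for a strain bearing genetic alterations in DNA damage repair.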

A short description of experiment [3]: NCI Yeast Anticancer Drug Screen. Data for the cln2 rad14 strain (AID 165).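 Further: 0% = growth equal to vehicle treated cultures.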 As to conditions: S. cerevisiae cln2 rad14 strain, at 50.0 µM, hits give high values. The procedure, abridged: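 Test compounds were added to cln2 rad14 yeast cultures; inhibition of growth was then determined by comparison with vehicle treatment.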
Experiment [4] can be described thus: NCI Yeast Anticancer Drug Screen. Data for the bub3 strain (AID 167). As to conditions: S. cerevisiae bub3 mutant strain, at 50.0 µM, hits give high values. Put shortly: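 Inhibition values come from growth of compound-treated mutant yeast normalised to vehicle-treated controls.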
The nature of experiment [5]: NCI Yeast Anticancer Drug Screen. Data for the mlh1 rad18 strain (AID 175). As to conditions: S. cerevisiae mlh1 rad18 strain growth inhibition; at 50.0 µM; hits give high values. The procedure, abridged: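 Inhibition values reflect reduced growth of mutant yeast versus vehicle-treated controls following compound exposure; the mutations affect DNA damage repair.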

Our source for the growth inhibition values is PubChem BioAssay (NCI).

Compounds without any hit were thinned out: in the full panel of roughly 79,000, 15% have a hit. A number with no mark means an inactive call. Active and inactive are the calls of the source. No stated cut-off is given here; in the data, active means growth inhibition above about 70%; inactive means the rest.

With `CC(=O)Nc1cc(C)c(C)cc1[N+](=O)[O-]`, the growth inhibition was -16.6% in experiment [1]; -9.45% in experiment [2]; 3.3% in experiment [3]; -27.1% in experiment [4]; -11.7% in experiment [5].
Turning to `CC12CC(O)C(C=C1c1ccccc1)C2(C)C` (stereo not given), the growth inhibition is -0.95% in experiment [1]; 0.85% in experiment [2]; -14% in experiment [3]; -13.1% in experiment [4]; 1.45% in experiment [5].
For `O=C1NCCS(=O)(=O)N2CCC[C@@H]12`, in that order: -20%, 5.1%, 21.4%, -19.6% and -14.9%.
Regarding `Cc1nnc2sc(Cl)nn12`, the growth inhibition in experiment [1] is 48.8%; in experiment [2], 48.1%; in experiment [3] it was 17.7%; in experiment [4], 12.9%; in experiment [5] it was 22.8%.
With `CS(=O)(=O)OCC1COCC1COS(C)(=O)=O` (stereo not given), the growth inhibition in experiment [1] was -6.3%; in experiment [2] it was 8.75%; in experiment [3], -11.8%; in experiment [4] it was -14.1%; in experiment [5] it was 16.6%.
Take `CCOc1c(N2CCOCC2)c(=O)c1=O`: the growth inhibition in experiment [1] was -19.4%; in experiment [2], 5.7%; in experiment [3], 6.65%; in experiment [4], 30.9%; in experiment [5] it was 5.95%.
For `C/C(N)=C\c1nc(=O)ccs1`, in that order: 11.8%, 2.35%, 24.8%, 5.2% and 13.3%.
The corresponding values for `C1CCC2C3CCC(O3)C2C1` (stereo not given) are 1.05%, 5.4%, -33.7%, -39.1% and 2.35%.
The corresponding values for `O=C(NN1C(=O)CSC1c1ccc(F)cc1)c1ccncc1` (stereo not given) are 1.1%, 4.15%, -6.75%, 7.95% and 11.8%.
Consider `CC(C)(C)NC(=O)NCCCl`, for which the growth inhibition in experiment [1] is -11.4%; in experiment [2] it was -2.45%; in experiment [3] it was -33.9%; in experiment [4], 2.95%; in experiment [5], 5.35%.
For `S=C(Sc1nc2ccccc2[nH]1)Sc1nc2ccccc2[nH]1`, in that order: -4.05%, 10.2%, -34.9%, 8.95% and 24.6%.
Regarding `CCN(CC)CCCCCOC(=O)c1cccc(N)c1`, the growth inhibition in experiment [1] is 0.35%; in experiment [2], -16.6%; in experiment [3], -45.9%; in experiment [4], 27.2%; in experiment [5], -10.1%.
The corresponding values for `COC(=O)c1c(-c2ccccc2)cn(C)c1C` are 9.95%, 12.8%, 5.75%, 6.6% and -6.4%.
The corresponding values for `CCOc1c(N=Nc2ccccc2Cl)c(C)nn1C(N)=S` are 8.7%, 45.5%, -2.25%, 53.4% and 49.4%.
The corresponding values for `O=C1CSC(c2cccc([N+](=O)[O-])c2)N1c1ccc(-n2c(-c3ccccc3)nc3ccccc3c2=O)cc1` (stereo not given) are -17.1%, 11.9%, -6.8%, 34% and 7.25%.
`CCOC(=O)c1cnc2ccc(OC)cc2c1`: the growth inhibition in experiment [1] was 0.7%; in experiment [2], -6.35%; in experiment [3], -76.6%; in experiment [4], 35.5%; in experiment [5], 18.3%.
For `Cc1cn(C(=O)NC23CC4CC(CC(C4)C2)C3)c(=O)[nH]c1=O`, in that order: 1.6%, 11.1%, 9.65%, 10.9% and 82.2% (active).
For `COc1ccccc1C(C)C`, in that order: -3.8%, -0.85%, -21.8%, -6.45% and -16.2%.
Turning to `OC1CCCCC12CC2` (stereo not given), the growth inhibition in experiment [1] is 1.5%; in experiment [2], 5%; in experiment [3], -3.55%; in experiment [4], -15.2%; in experiment [5], -3.2%.
For `CNc1nc(Cl)cc2nc(Cl)cn12`, in that order: 15.8%, -18.6%, -12.1%, 8.3% and 4.55%.
The corresponding values for `CCCCC1=CC1(C#N)[N+](=O)[O-]` (stereo not given) are 11.5%, 20.5%, 21.6%, 17.3% and 27.8%.
As to `CCC(CC)(C1CCC(=O)CC1)C1CCC(=O)CC1`, the growth inhibition was -3.55% in experiment [1]; -1.05% in experiment [2]; -9.2% in experiment [3]; 37.1% in experiment [4]; 13.6% in experiment [5].
The corresponding values for `COc1cc(/C=C(\C#N)c2ccccn2)cc(Br)c1O` are 5.15%, -3.9%, 17.2%, 25.8% and -21.6%.
For `Cc1ccc(S(=O)(=O)OC2CCCCCCCCCCC2=O)cc1` (stereo not given), the growth inhibition is 6.1% in experiment [1]; -7.1% in experiment [2]; -11.9% in experiment [3]; -0.2% in experiment [4]; 6.3% in experiment [5].
For `COc1ccc(-c2cc(-c3ccccc3)c(C#N)c(=O)n2C2OC(CO)C(O)C(O)C2O)cc1` (stereo not given), in that order: 11.6%, 2.45%, 12.8%, -5.6% and -2.05%.
For `O=[N+]([O-])c1ccc(/C=C(/c2ccc([N+](=O)[O-])o2)S(=O)(=O)c2ccccc2)o1`, in that order: 67.7%, 92.1% (active), 71.1% (active), 61% and 90.2% (active).
The corresponding values for `O=C(NCCCCCCNC(=O)Oc1ccccc1F)Oc1ccccc1F` are -14.5%, -6.5%, -0.05%, 6.4% and -20.9%.
Regarding `C=CCN1C(SC)=NC(=O)C1(c1ccccc1)c1ccccc1`, the growth inhibition in experiment [1] was 9.95%; in experiment [2], 8.75%; in experiment [3] it was -10.2%; in experiment [4], 10.2%; in experiment [5] it was 22.8%.
